# Source: PMC4336329 (PLoS ONE, 2015)
# The whole screen tested about 310,000 compounds, of which about 14,000 (4.5%) showed an effect of 50% or more. Effects have a minus sign here. The full list was thinned out, with strong results kept by preference.
# Target: human ether-à-go-go-related gene (hERG) potassium channel (human, UniProt Q12809)
# Experiment: primary screen, population patch clamp on CHO cells stably expressing hERG; higher = less effect of the substance
# 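Also: peak tail current of the secondary pulse compared with the same well before compound.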
# human ether-à-go-go-related gene (hERG) potassium channel, sequence (Q12809 whole entry, looked up): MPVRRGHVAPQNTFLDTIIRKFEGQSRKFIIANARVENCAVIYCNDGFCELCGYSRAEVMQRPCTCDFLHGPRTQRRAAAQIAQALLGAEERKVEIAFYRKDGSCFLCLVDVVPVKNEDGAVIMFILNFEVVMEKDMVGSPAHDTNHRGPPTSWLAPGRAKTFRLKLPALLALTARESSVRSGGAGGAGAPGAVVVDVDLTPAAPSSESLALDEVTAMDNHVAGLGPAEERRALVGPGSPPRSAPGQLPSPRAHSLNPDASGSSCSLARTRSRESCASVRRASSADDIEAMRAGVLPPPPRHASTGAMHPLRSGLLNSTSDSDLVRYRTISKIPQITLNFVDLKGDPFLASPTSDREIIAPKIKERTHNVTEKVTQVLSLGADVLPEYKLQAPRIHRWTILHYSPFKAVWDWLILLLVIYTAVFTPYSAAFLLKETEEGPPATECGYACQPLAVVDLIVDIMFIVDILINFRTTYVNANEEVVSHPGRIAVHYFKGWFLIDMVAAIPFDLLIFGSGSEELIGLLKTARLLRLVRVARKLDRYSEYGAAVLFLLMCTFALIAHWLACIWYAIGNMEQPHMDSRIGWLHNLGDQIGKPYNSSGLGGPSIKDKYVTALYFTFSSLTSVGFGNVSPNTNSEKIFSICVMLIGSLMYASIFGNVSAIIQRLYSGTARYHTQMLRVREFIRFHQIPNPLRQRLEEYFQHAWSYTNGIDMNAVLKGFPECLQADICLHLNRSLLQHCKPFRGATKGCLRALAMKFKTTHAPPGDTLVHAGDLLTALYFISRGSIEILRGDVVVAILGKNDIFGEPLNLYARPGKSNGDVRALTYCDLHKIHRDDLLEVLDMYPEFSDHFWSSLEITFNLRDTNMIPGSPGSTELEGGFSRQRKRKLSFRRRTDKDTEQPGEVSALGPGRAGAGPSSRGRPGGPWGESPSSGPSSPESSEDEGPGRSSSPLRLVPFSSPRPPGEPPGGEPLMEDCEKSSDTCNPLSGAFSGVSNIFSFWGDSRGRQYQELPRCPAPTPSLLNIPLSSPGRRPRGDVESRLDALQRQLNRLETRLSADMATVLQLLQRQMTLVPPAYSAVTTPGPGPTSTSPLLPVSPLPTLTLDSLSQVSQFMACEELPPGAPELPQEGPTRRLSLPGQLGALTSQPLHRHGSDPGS
row,Structure (SMILES),"hERG current change (%, negative = inhibition) at 10uM [%]"
1,O=C(c1ccco1)N1CCN(C(=O)c2oc(=O)c3ccccc3c2-c2ccccc2)CC1,-50.7
2,CCO[C@@H]1OC(C(=O)N2CCN(Cc3ccc4c(c3)OCO4)CC2)=C[C@H](c2cn(C(C)=O)c3ccccc23)[C@H]1CCCO,-39.7
3,CC1CCCC(C)N1C(=O)CSc1nnnn1Cc1ccccc1 (stereo not shown),-3.54
4,Cc1ccc(NC(=O)CSc2ccc(-c3ccco3)nn2)cc1,-7.67
5,COc1ccc(S(=O)(=O)N2CCC3(CC2)CC(=O)c2ccccc2O3)cc1OC,11.6
6,CC(OC(=O)c1cccc(S(=O)(=O)Nc2ccccc2F)c1)C(=O)NCc1ccc2c(c1)OCO2 (stereo not shown),12.8
7,COc1ccc(C(C)C)cc1S(=O)(=O)N1CCC(C(=O)NCc2cccnc2)CC1,-5.48
8,Cc1ccccc1-c1nc(CN2CCC(C(=O)NCCCN3CCOCC3)CC2)c(C)o1,-10.8
9,CC(C)C[C@@H](CSc1ccccc1)N1CCN(CC(C)C)CCC1=O,-75
10,O=C(c1ccc(Cl)s1)N1CCCC(N2CCN(c3ccc(F)cc3)CC2)C1 (stereo not shown),-70.1
11,Cc1ccc(S(=O)(=O)Oc2ccc(/C=N/NC(=O)c3c(Cl)cnn3C)cc2)cc1,-8.14
12,CCn1c(O)c(/C=N/NC(=O)c2ccccc2)c(=O)n(CC)c1=S,13.6
13,COc1ccc(-c2c3c(=O)n(C)c(=O)n(C)c3cn2-c2ccccc2O)cc1,-9.54
14,COc1ccccc1NS(=O)(=O)c1cccc(C(=O)NN)c1,-5.56
15,CC(=O)n1cc([C@H]2C=C(C(=O)N3CCOCC3)O[C@@H](OCc3ccc(CO)cc3)C2)c2ccccc21,-55.2
16,CCc1c(C)nc2cc(-c3cc(OC)cc(OC)c3)nn2c1N1CCCC1,-2.11
17,CCOc1ccccc1NC(=O)c1nnn(CC(=O)Nc2cc(C)cc(C)c2)c1N,15.7
18,COc1ccc(-n2cc(CNCCCn3ccnc3)c(-c3ccccc3Cl)n2)cc1,-44.9
19,CSc1ccc(CN(C)C(=O)CSCC(=O)Nc2ccc(C)cc2)cc1,-73
20,COc1cc(O)c(C(CC(=O)N2CCOCC2)c2ccc3c(c2)OCO3)c(OC)c1 (stereo not shown),7.98
21,COc1ccc(/C=N/NC(=O)Cn2cnc3ccccc3c2=O)cc1OC,-6.77

row,Structure (SMILES),"hERG current change (%, negative = inhibition) at 10uM [%]"
1,O=C(NC(=S)NCc1ccccc1)c1ccc2c(c1)OCO2,-8.81
2,CN(C)S(=O)(=O)N1CCN(c2ccc(Cl)cc2)CC1,-14.4
3,CCn1c(SCC(=O)N/N=C/C=C\c2ccccc2[N+](=O)[O-])nc2ccccc21,-63.8
4,CCOc1cc(/C=N/NC(=O)NN(C)c2ncc(C(F)(F)F)cc2Cl)ccc1O,-54.3
5,S=C(Nc1ccc2nc(-c3ccccn3)c(-c3ccccn3)nc2c1)N1CCCCCC1,-15.6
6,COc1ccc(C(CNC(=O)c2ccc(Cl)s2)N2CCOCC2)cc1 (stereo not shown),-18.2
7,Cc1sc2ncnc(Oc3ccc(-n4ccnc4)cc3)c2c1C,-68.4
8,Cc1cc(C)cc(NC(=O)CSc2nnc(-c3ccncc3)o2)c1,-22.8
9,COC(=O)CN1C(=O)[C@@H]2[C@H](C1=O)[C@@H]1CC(C(=O)OC)=C[C@@H](C(=O)OC)[C@@H]3C1=C(C(=O)[C@@]3(C)NC(=O)c1ccccc1)[C@@H]2C,-2.29
10,COc1ccc(CN(C)Cc2nc(Cc3ccccc3Cl)no2)cc1OC,-10.9
11,CC(=O)Nc1ccc(NC(=O)C(C)OC(=O)c2c(C)nn(-c3ccccc3)c2Cl)cc1 (stereo not shown),-14.8
12,COc1cccc2cc(C(=O)NCCC3=CCCCC3)c(=O)oc12,2.79
13,CCCNC(=O)c1cc2ccccc2c(=O)o1,10.8
14,Cc1ccc(S(=O)(=O)c2c(C)nn(C(C)(C)C)c2OC(=O)c2ccc(Br)o2)cc1,7.32
15,COc1ccc(CN(Cc2ccccn2)C(=O)CN2C(=O)C(C)Oc3ccccc32)cc1 (stereo not shown),-3.36
16,COCCCNC(=O)CCSc1ccc(Cl)cc1,-8.9
17,COC(=O)C1=NN(C(=O)c2cccc(Cl)c2)C(O)(C(C)(C)C)C1 (stereo not shown),8.11
18,O=c1cccccc1NCc1ccccc1,-17.3
19,Cc1cc(C(C)(C)C)ccc1OCCCCN1CCCC1,-40
20,Cc1cc(C)c(C(N)=O)c(Nc2ccc3c(c2)OCCO3)n1,0.162
21,CN(C)CCOc1ncnc2c1oc1ccccc12,-13.5

row,Structure (SMILES),"hERG current change (%, negative = inhibition) at 10uM [%]"
1,O=C(NCc1ccc2c(c1)OCO2)c1ccncc1,-12.6
2,Cc1cc(OCC(=O)Nc2ccc(CN3CCCCC3)cc2)ccc1Cl,-73.9
3,C=CCOc1ccccc1CN1CCC(Oc2cc(C(=O)NC3CC3)ccc2OC)CC1,-72.2
4,CCOC(=O)CCSCC(=O)Nc1cc(C)on1,-3.91
5,COc1ccc(-n2cc(CN(C)C3CCOCC3)c(-c3cccc(F)c3)n2)cc1,-29.1
6,CC(=O)c1ccc(N2CCN(C(=O)/C=C/c3cccs3)CC2)cc1,-25
7,COc1ccc(C(=O)CCN2CCC(C)CC2)cc1.Cl,-30
8,CC(C)N(C(=O)Cn1c(SCC(=O)Nc2nccs2)nc2ccccc21)C(C)C,12.6
9,COc1ccc(S(=O)(=O)NCC2CCCN(C(=O)c3ccccc3)C2)cc1 (stereo not shown),8.3
10,CCOC(=O)C1(CCOc2ccccc2)CCN(Cc2ccc(COC)o2)CC1,-63.7
11,CC(NC(=O)c1ccccc1[N+](=O)[O-])C1CC2CCC1C2 (stereo not shown),5.96
12,COc1ccc(CCNC(=O)Cn2nnc(-c3ccccc3F)n2)cc1OC,1.44
13,CCC1CCCCN1CCCNC(=O)CN1C(=O)CSc2ccc(S(=O)(=O)N3CCC(C)CC3)cc21 (stereo not shown),-9.76
14,COC(=O)CNc1cc(S(=O)(=O)N2CCCCC2)ccc1Oc1cccc(C)c1,-30.7
15,CCCCC(=O)Nc1cc(Cl)ccc1C(=O)O,27.6
16,CC1CCCCC1NC(=O)CCS(=O)(=O)c1cc2c(cc1Cl)NC(=O)CO2 (stereo not shown),-30.5
17,O=C(CCN1CCN(Cc2ccccc2)CC1)Nc1cccc(Br)c1,-63
18,Cc1cc(C)c(OCC(=O)N/N=C/c2ccco2)c(C)c1,-3.8
19,CCCCN(C)C1CCN(C(=S)Nc2cccc(OC)c2)CC1,-19.9
